The text below walks through data of PubChem BioAssay (NCATS).

Results filed as inconclusive are left out. A call without a number means that no potency is given here. Activity calls are given as the source filed them. Calls follow the shape of the dose curve; as a rule, active = well fitted inhibition curve with a large enough effect; inconclusive = small, poorly fitted or top-dose-only effect; inactive = no such curve, though single readings can be large or run the other way. Bridge positions count the residues as written; N and C are the ends. Square brackets hold non-standard residues; d marks the D form. Side chains are listed from the residue outwards. Peptide text beside a SMILES is read from it. * marks the point of attachment. Phg(4-OMe) = COc1ccc([C@H](N)C(=O)O)cc1; d(aIle) = CC[C@H](C)[C@@H](N)C(=O)O; d(aThr) = C[C@@H](O)[C@@H](N)C(=O)O; NMeF = CN[C@@H](Cc1ccccc1)C(=O)O; Isobutyryl = CC(C)C(=O)*
Potency is read from the fitted curve at half-maximal effect.

The nature of this test: qHTS for ATAD5 Antagonist screened against the NCATS CANVASS Library (AID 1347370). Also: nearly all actives have a fitted effect of over 65% in size. The note with it: HEK293T-ATAD5-luc, 5-FUrd stimulated, luminescence, 16 h; series mostly up to 46.1 µM. Summed up:
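HEK293T cells with a stably integrated ATAD5-controlled luciferase reporter were exposed to compounds (11-pt) alongside 10 uM 5-fluorouridine as ATAD5 stabilizer for 16hr at 37C. Viability was read by CellTiter-Fluor fluorescence, then ATAD5 by luminescence.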
In general terms: In qHTS, concentration-response curves come from the screen itself.
As to `CC(C)=CCC[C@]12c3cc4c(cc3CC[C@@]1(C)[C@H](C)CC[C@@H]2O)[nH]c1ccccc14`, the Potency entry was “inactive”.
On the same count and under the same terms, for `C/C=C/C1C=CC2CC(C)CC(C)C2C1C(=O)CC(=O)NC(CO)C/C=C/CCCCC` (stereo unspecified) the value was 23.4 µM (active); for `C=C1CC[C@@H](Br)C(C)(C)[C@]12CC=C(C)C(=O)C2`, “inactive”.
For the compound `C=CC(CCCCC)C1C(=O)NC(=O)C1C(=O)C1C(/C=C/C)C=CC2CC(C(=O)O)CC(C)C21` (stereo unspecified), the Potency result was “inactive”.
In the case of `COc1cc(/C=C/C(=O)OC[C@@H](Cc2ccc(O)c(OC)c2)[C@@H](COC(=O)/C=C/c2ccc(O)c(OC)c2)Cc2ccc(O)c(OC)c2)ccc1O`, the Potency was 1.48 µM (active).
In the case of `C=C1CC[C@@H](O[C@H]2C[C@@](O)([C@H](C)NC(=O)c3[nH]c(C)c(Cl)c3Cl)[C@H](O)[C@@H](C)O2)[C@@H]2C=C[C@H](C)C(/C(O)=C3/C(=O)[C@H](C(C)C)N([C@@H]4O[C@H](C)[C@H](OC(N)=O)[C@H](OC(C)=O)[C@@H]4OC)C3=O)[C@@H]12` (stereo partly specified), the Potency result is “inactive”.
Same read-out and setting: with `CC[C@H](C)[C@H]1NC(=O)[C@@H](NC(=O)C(C)C)[C@@H](C)OC(=O)[C@H](COC(=O)CNC(C)=O)NC(=O)[C@@H]([C@@H](C)O)NC(=O)[C@H](Cc2ccccc2)N(C)C(=O)[C@H](c2ccc(OC)cc2)NC1=O` (Isobutyryl-T[d(aIle)][Phg(4-OMe)][NMeF][d(aThr)]S([Gly-Ac]); ester 1-C) the entry was “inactive”; with `C=C(C)CC[C@H](Cc1c(O)cc(O)c2c1O[C@H](c1ccc(O)cc1)CC2=O)C(=C)C`, 23.4 µM (active); with `COc1c(O)cc2c(c1O)C(=O)c1c(coc1C)C2=O`, “inactive”.
Still for that read-out and setting: with `C[C@]12CC[C@]3(C1)[C@H](CC2=O)C[C@@H](OC(=O)c1ccccc1)[C@H]1[C@](C)(C(=O)O)CCC[C@@]13C` the entry was “inactive”.
Turning to `Cc1occ2c1C(=O)c1c(cc(O)c(O)c1O)C2=O`, the Potency result is “inactive”.
Turning to `COc1ccc2[nH]c3c(c2c1)CCN1C[C@H]2C[C@@H](OC(=O)c4cc(OC)c(OC)c(OC)c4)[C@H](OC)[C@@H](OC)[C@H]2C[C@H]31`, the Potency is 6.6 µM (active).
On to `C=C[C@](Cl)(CBr)CCC=C(C)C`, for which the Potency entry is “inactive”.
On to `CC(=O)O[C@H]1c2ccccc2-c2c3c(cc4c2[C@@H]1N(C(C)=O)CC4)OCO3`, for which the Potency result was “inactive”.
`C=CC(CCCCC)C1C(=O)NC(=O)C1C(=O)C1C2C(C)CC(C(=O)O)CC2CC1(O)C(=O)/C=C/C` (stereo unspecified): the Potency result was “inactive”.
Same read-out and setting: with `C[C@]12CCC[C@](C)(C(=O)O)[C@@H]1CC[C@@]1(C)c3cocc3CC[C@H]21` the entry was “inactive”.
On to `COc1cc(C2OCC3C(c4ccc(O)c(OC)c4)OCC23)ccc1O` (stereo unspecified), for which the activity change, negative = inhibition is -9.99% [at 9.19 µM] (inactive).
Regarding `COc1cc(O)c(C(=O)[C@@H]2[C@H](CC=C(C)C)C(C)=CC[C@H]2c2ccccc2)c(O)c1`, the Potency result was “inactive”.
`C[n+]1cc2cc(C(N)=O)[nH]c3c(=N)c(Cl)c(N)c1c23`: the Potency entry was “inactive”.
Same read-out and setting: for `COc1cc2c(c(O)c1O)C(=O)c1c(coc1C)C2=O` the value was “inactive”.
Take `CCC(=O)N[C@@H](C[C@H](C)C(Cl)(Cl)Cl)C(=O)N1C(=O)C=C(OC)[C@@H]1CC(C)C`: the Potency entry was “inactive”.
The same measure, in the same setting: for `O=c1cc(-c2ccc(O)c(O)c2)oc2cc(O[C@@H]3O[C@H](CO)[C@@H](O)[C@H](O)[C@H]3O)cc(O)c12` the value was “inactive”.
The same measure, in the same setting: for `C/C1=C/[C@@H](C)[C@H](O)[C@@H](O)/C=C/CC/C=C/C(=O)O[C@@H]1[C@H](C)C(=O)CCCC1CC(=O)NC(=O)C1` the value was “inactive”; for `CN1CC[C@]2(c3cccc4c3N[C@H]3N(C)CC[C@@]43[C@]34CCN(C)[C@H]3Nc3ccccc34)c3ccccc3N[C@H]12`, “inactive”; for `COc1cc2c(cc1OC)[C@@H](c1ccc3c(c1)OCO3)C(C)C(C)C2=O` (stereo partly specified), 26.3 µM (active).
Turning to `C/C=C(/C)c1c(Cl)c(O)c(C)c2c1Oc1c(Cl)c(O)c(Cl)c(C)c1C(=O)O2`, the Potency entry is “inactive”.
With `CC(C)[C@]12CC[C@@]3(C)[C@H](C)CC[C@H](O)[C@@]3(CC1)c1cc3c(cc12)[nH]c1ccccc13`, the Potency result was “inactive”.
On the same count and under the same terms, with `C[C@H]1C=C[C@H]2CCCC[C@@H]2[C@H]1C(=O)[C@H]1CC2=C(C(=O)O)CCN2C1=O` the entry was “inactive”; with `C/C(=C\CC[C@@H](C)[C@H]1CC[C@]2(C)C3=CCC4C(C)(C)[C@@H](O)C[C@@H](O)[C@]4(C)C3[C@H](O)C[C@@]12C)CO` (stereo partly specified), “inactive”.
Take `COC12OC1(C13OC1(OC)C(=O)c1cc4cc(C)oc(=O)c4c(O)c1C3O)C(O)c1c(cc3cc(C)oc(=O)c3c1O)C2=O` (stereo unspecified): the Potency entry is “inactive”.
Still for that read-out and setting: with `CO[C@H]1[C@@H](OC(=O)/C(C)=C\[C@@H]2O[C@@H]2[C@H]2O[C@H]2C)[C@H](O)[C@H](OCC23C[C@@H]4[C@H](C)CC[C@H]4C4(C=O)CC2C=C(C(C)C)C34C(=O)O)O[C@@H]1C` (stereo partly specified) the entry was “inactive”.
